# The campaign covered roughly 2,300 compounds. About 30 (1%) were called active. Only a sample is shown. A number with no mark means an inactive call.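 The calls were made as follows: active = activation of at least 30% at 10 µM; inactive = the rest.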
# Test: spectral interference with molecular beacon fluorescence, confirmation, artefact control for DNMT1 inhibitor project, biochemical, fluorescent molecular beacon, single concentration (AID 602387);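 also: DNMT1 catalytic domain with a HinP1I cleavage step and a FAM/dabcyl DNA beacon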
# Settings: DNMT1 molecular beacon spectral interference counterscreen, fluorescence 485/520; at 10 µM; hits give high values
row,Compound,activation (fluorescence interference) [%]
1,Cc1ccc(N=C2NC(=O)/C(=C/C=C/c3ccco3)S2)cc1C,-1.63
2,C=Cc1ccc(C(=O)N2CCCC(CCC(=O)N3CCN(c4ccccn4)CC3)C2)cc1 (stereo unspecified),-0.29
3,COc1ccc(NC(=O)CCn2ccnc2)c(OC)c1,5.11
4,O=C(COC(=O)/C=C/c1cn(-c2ccccc2)nc1-c1cccnc1)Nc1ccc(Cl)cc1Cl,-2.13
5,CCN1C(=O)c2cccc3c(N)ccc1c23,6.17
6,CC(Oc1ccccc1)C(=O)Nc1oc(-c2ccco2)c(-c2ccco2)c1C#N (stereo unspecified),0.87
7,COC(=O)CCCCC1=CCC2C(=O)C=C(O)C2C1 (stereo unspecified),10.1
8,Cc1cc2nc(-c3ccco3)c(Cc3cccc(F)c3)n2c(C)c1Br,0.96
9,CCCCCCc1cc2cc(-c3nnc(-c4ccccc4)o3)c(=O)oc2cc1O,-8.15
10,COc1ccc2c(c1)c(=O)c(C(=O)c1ccc(Cl)cc1)cn2CC(=O)Nc1ccc(F)cc1,-1.8
11,CCC/C=C(\CCC)C(NC(=O)Cc1ccccc1)c1ccc(C(=O)OC)cc1 (stereo unspecified),2.66
12,O=C(Nc1nc(-c2ccco2)c(-c2ccco2)s1)c1ccco1,6.11
13,c1coc(-c2nc3nc4ccccc4n3nc2-c2ccco2)c1,0.5
14,Nc1cc2c(cc1Br)-c1ccc(F)cc1C2=O,-1.05
15,O=C(COc1ccc([N+](=O)[O-])cc1)Nc1ccc(N2CCCC2)cc1,4.14
16,COc1ccc(Cc2nnc(NC(=O)Cc3cccs3)s2)cc1,-0.3
17,COc1ccc2[nH]c(=O)c(-c3noc(-c4ccc(F)cc4)n3)cc2c1,-3.37
18,Cc1ccc(-c2nnc(-c3ccc(NC(=O)c4cccs4)cc3)o2)cc1,-3.03
19,CCOc1cc(CN2CCCC(CO)(Cc3ccc(F)cc3F)C2)ccc1OC (stereo unspecified),4.08
20,CCOC(=O)c1c(NC(=S)NC(=O)/C=C/c2cccs2)sc(C)c1C,2.75
21,O=C(NNc1ccccn1)c1ccc(Cl)nc1,1.8
22,CC(C)(C)N(Cc1ccccc1)C(=O)c1ccncc1,4.75
23,COc1ccc(C(=O)OCC(=O)Nc2cccc(C(C)=O)c2)cc1OC,8.78

row,Compound,activation (fluorescence interference) [%]
1,O=C(CCNC(=O)c1ccccc1)NN=Cc1ccc(Br)o1,2.53
2,NC(CSC(c1ccccc1)(c1ccccc1)c1ccc(-c2ccccc2)cc1)C(=O)O (stereo unspecified),5.09
3,CC(=O)Nc1ccc(SCC(=O)NC(=O)c2ccc(Cl)cc2)cc1,4.23
4,Cc1ccc(C(=O)NNC(=O)c2cc3cc4ccccc4nc3s2)cc1,4.21
5,Cc1ccc(/C=C/C(=O)Nc2ccc([N+](=O)[O-])c(NC(=O)/C=C/c3ccc(C)o3)c2)o1,-0.1
6,CC(=O)Nc1ccccc1Sc1ccc2c3c(cccc13)C(=O)N(c1ccc(C)cc1)C2=O,2.58
7,COc1ccc(Cl)cc1NC(=O)CCS(=O)(=O)c1ccc(Br)cc1,3.16
8,COc1ccc(OC)c(NC(=O)c2cc(-c3cc(F)ccc3OCC3CCCO3)n[nH]2)c1 (stereo unspecified),7.7
9,CCc1ccc(NC(=O)CS(=O)CC(=O)NCCCc2ccccc2)cc1 (stereo unspecified),2.85
10,O=C(COC(=O)CCC(=O)c1cccs1)NCc1ccco1,2.99
11,O=C(Nc1cccc(-c2nc3ccccc3[nH]2)c1)c1ccc(C(=O)Nc2cccc(-c3nc4ccccc4[nH]3)c2)cc1,-6.94
12,O=C(CSc1nc2ccccc2c(=O)[nH]1)Nc1nc(-c2ccc(Br)cc2)cs1,1.36
13,COc1ccc(-n2c(SCC(=O)Nc3sc4c(c3C#N)CCCC4)nnc2-c2ccc(O)cc2)cc1,1.12
14,Cc1ccc(Cc2cncc(O)c2)cc1S(=O)(=O)O,5.41
15,CCCCNC(=O)CCn1c(=O)c2ccccc2n(Cc2cc(C)ccc2C)c1=O,1.75
16,O=C(COC(=O)c1ccc(F)cc1F)Nc1ncccn1,3.67
17,COc1cccc(C(=O)Nc2ccc(N3CCCC3)cc2)c1,5.04
18,CC(C)(C)NC(=O)CSC(=Nc1ccccc1F)NC#N,8.71
19,Cc1ccc(CNC(=O)CSc2nnc3c(n2)[nH]c2ccc(F)cc23)cc1,3.05
20,O=C(Cn1nnc(-c2ccccc2)n1)N/N=C/c1ccc(-c2ccc(Cl)cc2)o1,3.12
21,C=CCn1c(=S)[nH]c2scc(-c3ccco3)c2c1=O,-3.16
22,CC1(C(=O)NS(=O)(=O)c2ccccc2)CCN1C(=O)C/C=C/c1ccccc1 (stereo unspecified),-0.14
23,O/N=C1\CC2(Cc3nonc31)OCCO2,2.87

# Reference: PubChem BioAssay AID602387 (Sanford-Burnham Center for Chemical Genomics, 2012)
